Laboratory results from article PMC4336329 (PLoS ONE, 2015).
The whole screen tested about 310,000 compounds, of which about 14,000 (4.5%) showed an effect of 50% or more. The effect is printed as a negative number. The sample holds strong results, similar compounds and a random draw of the others, so the mix is not that of the screen.

Molecular target: human ether-à-go-go-related gene (hERG) potassium channel (human, UniProt Q12809)
Experiment: primary screen, population patch clamp on CHO cells stably expressing hERG; higher = less effect of the substance
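Also: peak tail current of the secondary pulse compared with the same well before compound.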

Chain of human ether-à-go-go-related gene (hERG) potassium channel (Q12809 whole entry, looked up): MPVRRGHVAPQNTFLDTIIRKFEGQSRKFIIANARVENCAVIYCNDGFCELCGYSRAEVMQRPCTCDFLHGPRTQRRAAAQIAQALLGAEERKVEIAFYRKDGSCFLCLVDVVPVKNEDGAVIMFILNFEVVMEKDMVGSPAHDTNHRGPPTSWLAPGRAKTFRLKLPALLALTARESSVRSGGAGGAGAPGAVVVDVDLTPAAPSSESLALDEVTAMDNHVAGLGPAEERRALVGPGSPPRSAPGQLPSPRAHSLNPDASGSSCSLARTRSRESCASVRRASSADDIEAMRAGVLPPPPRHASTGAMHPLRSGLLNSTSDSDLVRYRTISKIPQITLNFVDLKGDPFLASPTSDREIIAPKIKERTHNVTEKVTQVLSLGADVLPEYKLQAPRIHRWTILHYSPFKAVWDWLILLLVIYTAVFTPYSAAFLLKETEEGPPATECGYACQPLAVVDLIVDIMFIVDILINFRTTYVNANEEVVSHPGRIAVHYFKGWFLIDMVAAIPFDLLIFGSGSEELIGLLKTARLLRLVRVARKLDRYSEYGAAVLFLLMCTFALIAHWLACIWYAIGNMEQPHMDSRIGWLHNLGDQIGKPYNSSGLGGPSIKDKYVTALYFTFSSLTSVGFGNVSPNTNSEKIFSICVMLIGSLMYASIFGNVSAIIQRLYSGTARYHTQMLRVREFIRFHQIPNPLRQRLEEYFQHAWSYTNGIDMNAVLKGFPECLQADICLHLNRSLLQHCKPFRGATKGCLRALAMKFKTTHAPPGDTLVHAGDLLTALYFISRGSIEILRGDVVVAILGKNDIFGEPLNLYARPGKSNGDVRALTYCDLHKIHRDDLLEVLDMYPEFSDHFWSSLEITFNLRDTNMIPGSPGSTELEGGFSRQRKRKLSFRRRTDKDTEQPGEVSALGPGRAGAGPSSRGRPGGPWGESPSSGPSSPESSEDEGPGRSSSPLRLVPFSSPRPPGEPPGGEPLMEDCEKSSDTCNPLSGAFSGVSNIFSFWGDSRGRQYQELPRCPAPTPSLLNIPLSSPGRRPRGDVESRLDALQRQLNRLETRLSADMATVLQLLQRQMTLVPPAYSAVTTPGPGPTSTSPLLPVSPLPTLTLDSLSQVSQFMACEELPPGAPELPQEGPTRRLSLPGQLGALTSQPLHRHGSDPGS

SMILES | hERG current change (%, negative = inhibition) at 10uM [%]
Cc1cc2[nH]c(=O)c(=O)[nH]c2cc1S(=O)(=O)Nc1cccc(Cl)c1C | -0.165
COc1cccc(N2CCN(c3nc(-c4ccccc4C)cc(=O)[nH]3)CC2)c1 | 3.88
C/C(=N\NC(=O)COc1ccccc1[N+](=O)[O-])c1cccs1 | 10.3
NC1=NC[C@@H](Cc2ccc(O)cc2)N1CCCCC1CCCCC1 | -18.6
Cc1cccc(NC(=S)N(CCN(C)C)Cc2cc3cc(C)ccc3[nH]c2=O)c1 | -16.5
CCCCn1c(N)c(N(CC)C(=O)c2cccc(OCc3ccccc3)c2)c(=O)[nH]c1=O | -9.67
Cc1ccc(N2C(=O)c3ccccc3C2(O)c2ncc[nH]2)cc1 (stereo not shown) | 15
CCC(=O)Nc1nc2ccccc2n1CCN(CC)CC | -14.1
COc1ccc2nc(NC(=O)CS(=O)(=O)Cc3ccccc3)sc2c1 | 23.2
CC(C)(C)CN1CCNC(=O)C1CC(=O)NC1Cc2ccccc2C1 (stereo not shown) | 4.08
O=C(CN1CCN(c2ccccn2)CC1)NCc1cccs1 | -26.2
CNC(=O)/C(C#N)=C/c1c(N2CCCCCC2)nc2ccccn2c1=O | 10.2
CSc1ccc(CN2CCN(C(=O)COc3cccc(C)c3)CC2)cc1 | -50.3
COc1ccc(-c2nn(C)c(=O)c3ccccc23)cc1CNC(=O)C1CCCCC1 | -56.3
COc1cc(/C=N/NC(=O)Cc2ccccc2)ccc1Oc1ccc([N+](=O)[O-])cc1[N+](=O)[O-] | 1.03
Cc1nc2cc(-c3ccccc3)nn2c(C)c1CCC(=O)N1CCN(c2ccccc2)CC1 | -65.7
O=C(Nc1ccc2c(c1)OCO2)c1ccccc1SCC(=O)N1CCCC1 | 5.23
Cn1c(O)c(C=NCCN2CCNCC2)c(=O)[nH]c1=O | 13.6
O=c1c2cn[nH]c2[nH]c(=S)n1-c1ccccc1F | 24.8
O=C(Nc1ccc(S(=O)(=O)Nc2ncccn2)cc1)c1cccc(S(=O)(=O)N2CCCC2)c1 | -4.1
CCc1cc(=O)oc2cc(C)cc(OCC(=O)NC(Cc3ccc(Cl)cc3)C(=O)O)c12 (stereo not shown) | -9.21

SMILES | hERG current change (%, negative = inhibition) at 10uM [%]
Cc1ccc2c(CC(=O)NCCc3ccc(S(N)(=O)=O)cc3)coc2c1 | -2.43
C=CCn1c(SCc2ccc(C#N)cc2)nnc1-c1ccc(C)cc1 | -71.3
Nc1cc(=O)[nH]c(SCC(=O)N2CCC(Cc3ccccc3)CC2)n1 | -2.88
COCCCn1c(=O)/c(=C\c2ccccc2OC(F)F)s/c1=C(/C#N)C(=O)NCCOC | -11.5
O=C(NCc1ccco1)c1cc2nc(-c3cccs3)cc(C(F)(F)F)n2n1 | -17.6
COCCNC(=O)c1c(N)n(Cc2ccco2)c2nc3ccccc3nc12 | -6.12
CC(C)N(Cc1nccn1C)C(=O)c1cc(COc2ccc(F)cc2Cl)on1 | 0.188
CCCn1c(CCC(=O)O)nc2cc(S(=O)(=O)N3CCCC3)ccc21 | 12.1
COc1ccccc1CN1CCN(Cc2nc(-c3cccs3)no2)CC1 | -42.8
CC(C)(C(N)=O)N1CCN(c2ncc(C(F)(F)F)cc2Cl)CC1 | -42.4
C=CCn1c(=O)/c(=C\c2ccccn2)s/c1=C(/C#N)C(=O)NCC1CCCO1 (stereo not shown) | -3.51
CCOC(=O)C1CCN(Cc2ccc(O)c(OC)c2)CC1 | -13.7
CCCCc1ccc(NC(=O)C(C)CC)cc1 (stereo not shown) | -50.5
C/C(=N\NC(=O)c1cc(-c2cccc([N+](=O)[O-])c2)n[nH]1)c1ccc(F)cc1 | 8.28
Cc1ccc(-c2ccc(C(=O)NCCCNC(=O)c3cnccn3)o2)cc1Cl | 25.5
CC1(C)c2[nH]c3ccccc3c2C[C@H]2C(=O)N(N)CC(=O)N21.Cl | 19
O=c1[nH]c(=S)n(CCC2=CCCCC2)c(O)c1C=NCc1cccnc1 | -0.946
CCc1nc(NCCN2CCOCC2)c(C#N)c2c1CCCC2 | -37.2
COc1ccc(-c2[nH]ncc2[C@@H]2C[C@H]3CN(Cc4ccccc4C)C(=O)[C@]34CCCN24)cc1 | -51.7
C/C(=N/NC(=O)c1cc(-c2ccccc2)nc2c(Cl)cccc12)c1cccnc1 | 26.1
COc1ccccc1N1CCN(C(=O)c2cccc(N3C(=O)C4C5C=CC(C5)C4C3=O)c2)CC1 (stereo not shown) | 5.22

SMILES | hERG current change (%, negative = inhibition) at 10uM [%]
COC(=O)c1[nH]c2ccc(C)cc2c1NC(=O)CN1CCN(c2ccc(F)cc2)CC1 | -1.02
Cc1ccc(C(=O)NCCN2CCCC2)cc1.Cl | -5.44
CCc1c(C)nc2ncnn2c1N1CCCC(C(=O)Nc2cc(F)ccc2C)C1 (stereo not shown) | -40.6
Cc1ccsc1C(=O)C1CCCN(Cc2cccn2-c2ccccn2)C1 (stereo not shown) | -75.8
Nc1ccc(Cl)c[n+]1Cc1cccc2cccnc12.[Br-] | -46.1
O=[N+]([O-])c1cccc(NC(=S)NCc2ccncc2)c1 | 0.695
CC1(C)CC(=O)C(N=Nc2ccc(OC(F)F)cc2)=C(O)C1 | -57.6
CC(=O)Nc1ccc(SCC(=O)c2ccc(Br)s2)cc1 | 19.5
CCOC(=O)c1cc(C)sc1NC(=O)CN1CCN(C(=O)C2CCCO2)CC1 (stereo not shown) | -31
COc1ccccc1NC(=S)N1CCN(Cc2ccc3c(c2)OCO3)CC1 | -1.31
O=C(c1cc(-c2ccc(Cl)cc2)n(-c2ccc(Cl)cc2)n1)N1CCOCC1 | -80.8
COc1ccc(NC(=O)CCOc2ccccc2)c(OC)c1 | 1.87
O=C(NCCCn1ccnc1)/C(=C\c1cccnc1)NC(=O)c1ccccc1Br | 5.24
CC(=O)Nc1ccc(NC(=O)C23CC4CC(C2)CC(n2cnc(Br)n2)(C4)C3)cc1 | -63.4
CCOC(=O)CNC(=O)C(=O)c1c(O)[nH]c2ccccc12 | 9.92
Cc1ccc(C)c(NC(=O)C2CCCN2C(=O)OC(C)(C)C)c1 (stereo not shown) | 1.04
Cc1cccc(CN2CCC(Oc3ccc(C(=O)N4CCCCC4)cc3)CC2)c1 | -21.9
Cc1cc(C)nc(SCC(=O)Nc2ccc(S(=O)(=O)N3CCCCC3)cc2)n1 | -61.3
Cc1nc2ccccn2c1C(=O)NC1CCCC1 | 16.2
